# From PubChem BioAssay
# FMDV inh – High Throughput Screening for Foot and Mouth Disease Virus Antivirals; FMDV antiviral cell-based qHTS; Potency, µM (titrated, usually from 57.9 µM), without a hit: top-dose activity change, negative = inhibition, hits mostly inhibitors; hit rate 1.2% among 410,000; calls by dose curve; tested in HEK293T cells; further: read-out not given here; potency means the concentration at half of the fitted maximal effect; nearly all actives have a fitted effect of over 45% in size
# HCMV antiviral – qHTS Assay for inhibitors of the human cytomegalovirus (HCMV); AID 1259415, 2018; hit rate 4.5% among 410,000; HFF cells, HCMV-luciferase reporter, 72 h; hits give low values; activity change, negative = inhibition, % at 57.5 µM; in the data active means activity change below about -60%; inconclusive means no clear call, values can overlap the other calls; inactive means above about -39%
#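 HFF cells seeded 16 h at 37C, treated with compounds, infected with luciferase-reporter HCMV at MOI 1 PFU/cell; luciferase read at 72 h post infection, normalized to buffer-only and Salinomycin controls.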
# MARV entry inh – qHTS for inhibitors of binding or entry into cells for Marburg Virus; Marburg virus pseudotyped entry inhibition, cell reporter; Potency, µM (titrated, usually from 37.8 µM), for inactives: top-dose activity change, negative = inhibition, usual class: inhibitors; hit rate 1.8% among 300,000; calls by dose curve; tested in HEK293 cells; further: potency means the concentration at half of the fitted maximal effect
# Lassa entry inh – qHTS for Inhibitors of binding or entry into cells for Lassa Virus; Lassa virus pseudotype entry inhibition, cell reporter; hit rate 1.2% among 300,000; Potency, µM (titrated, usually from 37.9 µM), for the others: top-dose activity change, negative = inhibition, actives largely listed as inhibitors; calls by dose curve; tested in HEK293 cells; further: potency means the concentration at half of the fitted maximal effect; nearly all actives have a fitted effect of over 50% in size
# VACV mCherry inh – qHTS for Stage-Specific Inhibitors of Vaccinia Orthopoxvirus: mCherry Reporter Primary qHTS; hit rate 0.63% among 310,000; Vaccinia virus mCherry reporter infection, fluorescence; Potency, µM (top dose mostly 36.5 µM), inactives show top-dose activity change, negative = inhibition, hits mostly inhibitors; calls by dose curve; tested in A549 cells; further: potency means the concentration at half of the fitted maximal effect; nearly all actives have a fitted effect of over 35% in size
# VACV Venus inh – qHTS for Stage-Specific Inhibitors of Vaccinia Orthopoxvirus: Venus Reporter Primary qHTS; hit rate 0.46% among 330,000; Vaccinia virus Venus reporter expression, fluorescence; Potency, µM (series often up to 36.5 µM), inactives show top-dose activity change, negative = inhibition, most hits filed as inhibitors; calls by dose curve; tested in A549 cells; further: potency means the concentration at half of the fitted maximal effect; nearly all actives have a fitted effect of over 30% in size
# Active calls of the source: *; i = inactive; u = inconclusive; x = no result shown; ! = repeats disagree; [ ] = remark or other dose. Compounds with a hit are over-represented: about 6.5% of the library has one in this group of screens. On the % scale 0 is the no-effect control and ±100 the full control effect.
SMILES,FMDV inh,HCMV antiviral,MARV entry inh,Lassa entry inh,VACV mCherry inh,VACV Venus inh
COc1ccc(CNC(=O)c2cn(-c3cccc(OC)c3)c(=O)c3ccccc23)cc1,-16%,-38,x,0%[46.1 µM],-9%,-8%
CCC(C)NC(=O)CCc1nnc2ccc(N3CCC(C)CC3)nn12 (stereo not given),-32%,-61*,28%[46.1 µM],6%[46.1 µM],-5%,u
Cc1cccc(NC(=O)c2ccc(Cn3nc(N4CCN(c5ccccc5)CC4)ccc3=O)o2)c1C,-24%,-72*,x,-15%[46.1 µM],-24%,-19%
CCOc1cc(C(=O)Nc2ccc3c4c(cccc24)C(=O)N3CC)cc(OCC)c1OCC,u,100,18µM*,-3%,x,x
Cc1ccc(NS(=O)(=O)c2ccc3c(c2)CC(C)N3C(=O)C2CCC2)cc1Cl (stereo not given),12%,-76*,x,-26%[46.1 µM],-31%,-21%
COCCN(C(=O)c1cc(-c2ccco2)nc2ccccc12)c1c(N)n(Cc2ccccc2)c(=O)[nH]c1=O,-7%,-69*,x,x,x,x
CCOC(=O)c1ccc(NC(=O)c2nc[nH]c2C(=O)N[C@@H](Cc2ccccc2)C(=O)OC(C)(C)C)cc1,u,11,-1%,x,13µM*,u
Cn1c(N2CCN(C(=O)NC34CC5CC(CC(C5)C3)C4)CC2)nc2ccccc21,-17%,-19,10%,-2%,x,x
O=C(COc1ccccc1Cl)Nc1ccc2[nH]c(=O)[nH]c2c1,-12%,-21,0%,-8%[46.1 µM],-23%,-17%
Cc1ccc(CCNC(=O)c2cc3c(-c4ccccc4F)nn(C)c3s2)cc1,-20%,-14,23%[46.1 µM],-6%[46.1 µM],-6%,-5%
Cc1ccc(-c2csc3ncnc(SCC(=O)Nc4nnc(C)s4)c23)cc1,-1%,12,u,3%,x,x
CS(=O)(=O)N1CCc2cc(-c3csc(NC(=O)C(c4ccccc4)c4ccccc4)n3)ccc21,x,-16,-20%,-22%,-28%,-23%
O=C(NCc1ccco1)N[C@H]1CC[C@@]23CCCN2C(=O)CCC[C@H]3C1Cc1ccccc1 (stereo not given in full),x,6,x,x,x,x
Cc1ccc(C(=O)Nc2c(C(=O)Nc3ccc(C)c(C)c3)sc3nc(C)cc(C)c23)cc1,56%,-107*,u,19%[46.1 µM],u,u
O=C(CCC(=O)N1CCOc2ccc(Cl)cc21)NCCCN1CCC(Cc2ccccc2)CC1,-17%,-75*,x,x,11%,-20%
CCN(CC(=O)Nc1cc(OC)ccc1OC)Cc1nc2ccccc2c(=O)[nH]1,-10%,49,-16%,6%,-14%,0%
CCOC(=O)Cc1c(C)nc2c(-c3cccc(Br)c3)cnn2c1C,-16%,-75*,27%,u,i,-6%
CCn1c(SCC(=O)N/N=C/c2ccccc2OCC(=O)O)nnc1-c1ccccc1,-21%,x,x,x,x,x
O=C(c1ccccc1)C1OC1C(=O)c1ccccc1 (stereo not given),-9%,-11,7.9µM*,u,u,-29%
NC(N)=N/N=C/c1ccc(OS(=O)(=O)c2ccccc2)cc1,-24%,-82*,x,x,x,x
Cc1ccccc1CNC(=O)c1ccc2nc(C(C)C)oc2c1,18%,-28,x,-3%[46.1 µM],0%[7.34 µM],-9%[7.34 µM]
C=C1C=C(C(F)F)n2ncc(C(=O)NCc3ccc(Cl)cc3)c2N1,x,x,x,x,-9%,-20%
Cc1ccc(CCNC(=O)C2CCN(S(=O)(=O)c3ccc4c(c3)NC(=O)C(C)S4)CC2)cc1 (stereo not given),32µM*,u,u,u,i,-27%
Cn1cnnc1Sc1nc([N+](=O)[O-])nn1C,4%,-6,x,x,x,x
CN(C)CCNC(=O)c1cccc(-c2cnc3c(NC=O)cc(-c4cccc(F)c4)cn23)c1,-6%,-87*,x,x,19%,-13%
SMILES,FMDV inh,HCMV antiviral,MARV entry inh,Lassa entry inh,VACV mCherry inh,VACV Venus inh
COc1ccc(CN(C)C(=O)c2ccc(OCC(=O)Nc3cccc(C(F)(F)F)c3)c(OC)c2)c(OC)c1,u,-83*,u,u,-3%,u
Cc1ccc(C(NC(=O)C(C)C)c2cc([N+](=O)[O-])c3cccnc3c2O)cc1 (stereo not given),-10%,-13,u,-4%,-30%,u
Cc1ccc2nc(CSc3nnc(-c4ccco4)n3-c3ccccc3)cc(=O)n2c1,-2%,-105*,5%,26%,x,x
CC(=O)NC(CC(C)C)C(=O)NC(Cc1ccccc1)C(=O)CCl (stereo not given),28µM*,-11,u,-13%,-7%,-18%
Cn1c(=O)n(C)c2cc(NC(=O)CSc3ccccc3)ccc21,u,157,-12%[46.1 µM],20%[46.1 µM],i,-12%
Cc1ccc(C)c(C(=O)Cn2ncc(Cl)c(Cl)c2=O)c1,32µM*,-97*,10µM*,u,-21%,u
Cc1ccc(S(=O)(=O)/C(=C/Cl)NC(=O)c2ccccc2)cc1,14µM*,-66*,7.1µM*,7.3µM*,u,u
COc1ccc2nc(NC(=O)c3nc(S(=O)(=O)Cc4ccccc4F)ncc3Cl)sc2c1,u,-88*,u,u,-7%,1%
COc1ccc(C(=O)/C=C/c2ccccc2)c(OC)c1,-17%,-68*,x,x,u,u
Cn1c(=O)c2c(nc(N/N=C/c3ccncc3)n2Cc2ccccc2)n(C)c1=O,u,46,-26%,-25%,-13%,-20%
O=C(CCCN1C(=O)c2ccccc2C1=O)NCc1ccco1,-11%,-4,1%[46.1 µM],1%,x,-11%
CCOC(=O)C1(CCc2ccccc2)CCN(Cc2ccc(OC)cc2)CC1,-8%,8,u,u,i,1%
Cc1ccc(-n2nc3ccc(N)cc3n2)c(C)c1,-18%,7,x,x,x,x
CCS(=O)(=O)c1ccc(N=Nc2ccc(O)c3ncccc23)c(OC)c1,u,-92*,u,u,7.9µM*,u
CC(C(=O)Nc1sc2c(c1C(=O)NCC1CCCO1)CCC2)N1C(=O)c2ccccc2C1=O (stereo not given),-27%,-100*,u,-9%,-19%,-11%
CCCC(=O)NC(c1ccc(N(C)C)cc1)c1c(O)ccc2ccccc12 (stereo not given),13%,42,u,3%,i,-16%
Cc1nnc(Nc2ccc3c(c2)OCO3)c2ccccc12,40%,-91*,27%,-7%,-8%,9%
Cc1cccc(N2CCN(C(=O)c3c(C)nn(Cc4ccccc4Cl)c3C)CC2)c1C,35µM*,u,u,u,x,u
c1csc(-c2nc(NCC3CCCO3)c3ccccc3n2)c1 (stereo not given),-26%,-22,10µM*,-5%[46.1 µM],2%,-14%
COc1ccc(-n2nnnc2SCC(=O)c2ccc(O)c(O)c2)cc1,-10%,-24,-11%,-12%,x,x
Cn1cnnc1SCC(=O)Nc1ccccc1Sc1ccccc1,10%,-63*,-10%,-9%,x,-7%
